# Whole data set: some 35,000 sequences, median “fluorescence intensity (a.u.)” near 10,000, cut for the highest 2% near 52,000. For the sample, the highest values were picked, then their nearest neighbours and some sequences at random.
# Target: T1, OsWOX13 (Oryza sativa, UniProt Q5QMM3 1-267)
# T1 sequence: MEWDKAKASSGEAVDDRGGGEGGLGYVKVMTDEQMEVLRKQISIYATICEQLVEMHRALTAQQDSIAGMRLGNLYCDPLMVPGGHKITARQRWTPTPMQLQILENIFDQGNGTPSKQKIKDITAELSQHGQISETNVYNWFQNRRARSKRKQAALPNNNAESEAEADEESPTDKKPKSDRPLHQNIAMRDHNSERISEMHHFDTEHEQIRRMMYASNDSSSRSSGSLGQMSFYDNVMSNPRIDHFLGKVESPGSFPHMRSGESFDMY
# Assay: protein-binding microarray (RPBM); PBS, 2% BSA, 51.3 ng/ul salmon testes DNA, 50 uM zinc acetate, 200 nM TF, 25 C, 1 h; high values mean tight binding
# Conditions: protein: recombinant; tags: N-terminal polyhistidine and DsRed monomer fusion (pET32a); label: CyDye5-dUTP incorporated in the synthesized complementary strand; 3' TTTTT single-stranded linker to array surface; dsDNA, one strand shown
# Method in brief: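 The binding signal is fluorescence intensity per feature, in arbitrary units, read on an Axon 4000B scanner. Polyhistidine- and DsRed-tagged transcription factors (N-terminal fusions) from E. coli BL21-CodonPlus were purified on Ni–NTA and applied at 200 nM for 1 h at 25 °C to a double-stranded, BSA-blocked custom Agilent array in buffer with 50 µM zinc acetate.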
row,Sequence,binding signal
1,ATGAGATAAATTGATTGTTAACCATGTATGTCTCTAAGGTCGGAGTCACCTAGTGCAG,56400 fluorescence intensity (a.u.)
2,TGGCTTAATTTAATCCCCTCCATTCCGGATGCCTCTCCCTCGGAGTCACCTAGTGCAG,20200 fluorescence intensity (a.u.)
3,TGCTTGCTTGCTTGGTTTGATTGGTGGAGGTGGGAGGAGTCGGAGTCACCTAGTGCAG,3920 fluorescence intensity (a.u.)
4,TTATTTGTGGCTTGAAGATTGACAGCTTTTGTTGATTGCTCGGAGTCACCTAGTGCAG,9340 fluorescence intensity (a.u.)
5,GATGATTTGATTAGATTAGGTTAGGTTTGTTATTCACCTACGGAGTCACCTAGTGCAG,65500 fluorescence intensity (a.u.)
6,ATGTTCCTATCAGTTGCTAATTATTAGTGTGACATCAATCCGGAGTCACCTAGTGCAG,16300 fluorescence intensity (a.u.)
7,CAAATTAACTGGAAATTTTGAAGCATCCATGTTCTGTGAGCGGAGTCACCTAGTGCAG,46600 fluorescence intensity (a.u.)
8,AGGGTTAAATTGTCAAAATTTGTGCGACACAAACACACTCCGGAGTCACCTAGTGCAG,10900 fluorescence intensity (a.u.)
9,AACTAAACATAATCTTTGAAAAGTTTGATTTTGAACACGGCGGAGTCACCTAGTGCAG,6770 fluorescence intensity (a.u.)
10,GATTGATGCAATTTAAATTATACTTAGTATTGGTGTATAACGGAGTCACCTAGTGCAG,11400 fluorescence intensity (a.u.)
11,GTTTATGTTAGTGCTAGTGATTAGTACTTAAACATTCAGACGGAGTCACCTAGTGCAG,4010 fluorescence intensity (a.u.)
12,AGCTAATAATTACTAATTACTAAGTAATACTTCCTCTGTTCGGAGTCACCTAGTGCAG,41700 fluorescence intensity (a.u.)
13,AGAGTTCTGATTGAATTTGAACAGAAGCGGTGCTTTTGGACGGAGTCACCTAGTGCAG,38800 fluorescence intensity (a.u.)
14,TCTATAAATTGAACATGTTTCAAACCAGGCTTGCAAGTTGCGGAGTCACCTAGTGCAG,15500 fluorescence intensity (a.u.)
15,TCCCATTGATTTGATCCAGCTAATTAATTAATTCGATCCACGGAGTCACCTAGTGCAG,49900 fluorescence intensity (a.u.)
16,TTATGATTTTCATATAAATCAAATGGGACTTTAATTAATCCGGAGTCACCTAGTGCAG,11500 fluorescence intensity (a.u.)
17,AAGATAATGATGTAGACACGCAATCTGCGCGGGCCCACCACGGAGTCACCTAGTGCAG,6040 fluorescence intensity (a.u.)
18,CCTGCATCATCAATCTGCCTACATATCGATCGATTGATCTCGGAGTCACCTAGTGCAG,4630 fluorescence intensity (a.u.)
19,GATTGGTCATAATTATATATATATATTACTTCCTAATCACCGGAGTCACCTAGTGCAG,6390 fluorescence intensity (a.u.)
20,TACGGCTAATTATGGACTAATTAGACTCAAAAGATTCATGCGGAGTCACCTAGTGCAG,53800 fluorescence intensity (a.u.)
21,GTTAATTTTGTCGAGTTAATTGGATCTTTGCTTTGATGGGCGGAGTCACCTAGTGCAG,57600 fluorescence intensity (a.u.)
22,AGACTAATTGAAGCTAGGATATATGATGCAAGGAGAGAGGCGGAGTCACCTAGTGCAG,29500 fluorescence intensity (a.u.)
23,GTGATTAATTAATTATTAATTAATCGCTAATCAGGATAATCGGAGTCACCTAGTGCAG,65500 fluorescence intensity (a.u.)

row,Sequence,binding signal
1,AAAGTAATTAGTGTTTTCTTGATTAGTCTTTTCCTTGTATCGGAGTCACCTAGTGCAG,42700 fluorescence intensity (a.u.)
2,CTGAGATGCTAATTGTGTGTACACTGTTGAGCACATTTGACGGAGTCACCTAGTGCAG,3680 fluorescence intensity (a.u.)
3,TGTAATAATAATTTAATCGATCTTTCAAGGGGCATTCTCGCGGAGTCACCTAGTGCAG,8040 fluorescence intensity (a.u.)
4,ATCTGGCAATAATTTACAATTAATTGATACCTTATTGCCTCGGAGTCACCTAGTGCAG,54800 fluorescence intensity (a.u.)
5,CAATTGTCCGGATTGAGATATGACTGAAGCGGATGCTGGACGGAGTCACCTAGTGCAG,3220 fluorescence intensity (a.u.)
6,ATAGATAGATAGATAGATAGATAGATTGATCGATCGATCGCGGAGTCACCTAGTGCAG,55400 fluorescence intensity (a.u.)
7,ACAAGTTGATGGGGACACTTTTCTTATGTAGTATATAATTCGGAGTCACCTAGTGCAG,3270 fluorescence intensity (a.u.)
8,ACTTAATTAACTTGGTTCTTCCTTTAATTTCTAGCTATATCGGAGTCACCTAGTGCAG,50100 fluorescence intensity (a.u.)
9,GTGATTGGGCTATTTGTAATGTTCAGATGGTGAACTGTGCCGGAGTCACCTAGTGCAG,27600 fluorescence intensity (a.u.)
10,GAATGATTGTGGATGATGAAATAAATACTGCTCTTGTCAGCGGAGTCACCTAGTGCAG,33400 fluorescence intensity (a.u.)
11,AAACATTAATTAATACCATAATAGTTAGGTGACAATTGACCGGAGTCACCTAGTGCAG,27100 fluorescence intensity (a.u.)
12,CTAATTGAATAATCAAAATTTTAATCTTTGGTCGATAATGCGGAGTCACCTAGTGCAG,63700 fluorescence intensity (a.u.)
13,TGGCGGATTGATCTGGAGGTGGGCTTGTTGGGGTTGCTGTCGGAGTCACCTAGTGCAG,14400 fluorescence intensity (a.u.)
14,GAAATTGATTTATCCAGGGAAACTGTCGTGACAAATTTCGCGGAGTCACCTAGTGCAG,49300 fluorescence intensity (a.u.)
15,CCTAATTAATCTGTCATTAGCAAATATTTATTGTAGCATCCGGAGTCACCTAGTGCAG,47000 fluorescence intensity (a.u.)
16,GAGCAAAACAATAATTAAATATATTTTGATAATAAATTTGCGGAGTCACCTAGTGCAG,3560 fluorescence intensity (a.u.)
17,TAATAATTTATTATGTGTATGTGTATGGCTAGGATACAGCCGGAGTCACCTAGTGCAG,16500 fluorescence intensity (a.u.)
18,TCTTGTAATTATTCTATGTTTAATACTCTAAATTAGCATCCGGAGTCACCTAGTGCAG,20000 fluorescence intensity (a.u.)
19,AAATTAAATTGCCCGGATCAATGGCTACAAATACCCCATGCGGAGTCACCTAGTGCAG,15200 fluorescence intensity (a.u.)
20,CCCATGTAGATTGGGCCTGCTTAGTGAAGTCTCACGTAGCCGGAGTCACCTAGTGCAG,5240 fluorescence intensity (a.u.)
21,GTGCTCTAATTATTTGTATCTTACAGATAGATGACAGAGCCGGAGTCACCTAGTGCAG,19100 fluorescence intensity (a.u.)
22,TACTGATGAGCCACTGACGGGTGGGGCCAGTTGACTGACACGGAGTCACCTAGTGCAG,6930 fluorescence intensity (a.u.)
23,TTTCTTTTGAAATTGATTACAATCTACATAAGGAGAGTCGCGGAGTCACCTAGTGCAG,16500 fluorescence intensity (a.u.)

# Reference: publication PMC7819943, “Rice protein-binding microarrays: a tool to detect cis-acting elements near promoter regions in rice”
